In the supplement of paper PMC6555819:

Legend:
Assay in all cases: PBM binding z-score (relative to random genomic background probes); higher = stronger binding; sequences stand for … in GC…GCGATTGACAGCGTAGAATGAAGG
[1] = system: RARb homodimer (NR concentration 270 nM)
Method in brief: (§1)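 Each nuclear receptor dimer, without ligand, was incubated for 1 h on custom Agilent 4×180K protein-binding microarrays. Binding was detected with antibodies against each partner (one per run), and scanned fluorescence was regression-normalized. The binding z-scores are referenced to random human genomic background probes.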

[2] = system: RARg:RXRa (NR concentration 270 nM, RXRa partner concentration 90 nM)
Method in brief: as §1

[3] = system: RARg homodimer (NR concentration 270 nM)
Method in brief: as §1

[4] = system: RXRa DBDmut IVT, anti-RXR (DBD mutation: RXRa K156A/R161A, NR concentration 90 nM)
Method in brief: as §1

[5] = system: RXRa homodimer (NR concentration 180 nM)
Method in brief: as §1

[6] = system: THRa homodimer (NR concentration 90 nM)
Method in brief: as §1

[7] = system: VDR homodimer (NR concentration 270 nM)
Method in brief: as §1

[8] = system: THRa:RXRa (NR concentration 90 nM, RXRa partner concentration 90 nM)
Method in brief: as §1

[9] = system: VDR:RXRa (NR concentration 270 nM, RXRa partner concentration 90 nM)
Method in brief: as §1

Row | Sequence | PBM binding z-score [1] | PBM binding z-score [2] | PBM binding z-score [3] | PBM binding z-score [4] | PBM binding z-score [5] | PBM binding z-score [6] | PBM binding z-score [7] | PBM binding z-score [8] | PBM binding z-score [9]
1 | ACTAGTGGGTCAGCTGAGGTCACACACAATTCGG | 5.07 | 5.77 | 6.44 | 1.74 | 5.48 | 4.71 | 4.55 |  | 
2 | CCAGACAGGTGAAAGGTCACTCAGTCTGGTACGC | 4.99 | 6.66 | 5.89 | 1.18 |  | 1.02 | 2.37 | 3.75 | 
3 | CCGACTGGGGCAAAGGTTACCATGCTCAGTACGA | 2.01 | 3.66 | 1.55 | -0.0654 |  | -0.38 | -0.359 | 1.74 | 
4 | CCTACGGGGCCAAGGTCATTGATCAGTCAAAGCA | 3.51 | 4.02 | 3.77 | 1.21 |  | 2.04 | 3.09 | 3.47 | 
5 | TGAATGAAGTTAAAGATCAGGGAACGTGGCGTCG | -1 | -0.156 | 0.00438 | -0.803 |  | -1.06 | -0.533 | -0.586 | 
6 | ACTAGCAGGCCAAGGGTGACTCAAGATTAGTCCG | 0.337 | 0.341 | 0.646 | -0.454 |  | -0.521 | -0.791 | 0.239 | 
7 | CCTACTGGGCCATACAGAGGTCATTGATCATATG | 3.98 | 4.45 | 3.22 | 0.759 |  | 1.47 | 4.19 | 3.15 | 
8 | TGAATGACGTTAAAGATCAGGGAACGTGGCGTCG | -0.807 | 0.00646 | 0.113 | -0.922 |  | -0.747 | -0.61 | -0.478 | 
9 | CCTACTGGGCCATGAAAGGTCATTGATTCAGTGA | 4.4 | 4.23 | 3.85 | 0.456 |  | 0.811 | 2.39 | 3.58 | 
10 | CGTCCAAGGTCATAGGAGGTCATTGAAGACAGAT | 5.6 | 7.14 | 7.75 | 4.08 |  | 3.7 | 6.14 | 5.39 | 
11 | TAGCCTAGGTCAAGCGGGCCAGTATAGTGTCGGC | 3.29 | 4.34 | 5.14 | 0.428 |  | 0.702 | -0.353 | 2.9 | 2.6
12 | CCTTACGGGTCACGGGGTTATAGCACGACGAGCG | 3.7 | 6.74 | 5.54 | 1.77 |  | 0.91 | 2.44 | 4 | 
13 | CCTAGTTGGTCAGGAGGCCACACACCGGATATGA | 1.51 | 0.776 | 1.23 | -0.19 |  | 0.708 | 0.435 | 0.326 | 
14 | TGAATGAGGTCAAAGATCAGGGAACGTGGCGTCG | 3.65 | 6.3 | 6.16 | 4.12 |  | 3.06 | 4.68 | 4.33 | 5.6
15 | TCTAGCTGGTCAAAGGTCACACACTCGAAATGCG | 5.13 | 7.3 | 6.69 | 1.15 |  | 1.36 | 1.86 | 3.88 | 5.36
16 | ACTCGGAGGGCAAAGGTCAGAGCTACGCCAGTGA | 4.39 | 7.23 | 5.86 | 1.7 |  | -0.408 | 1.05 | 3.36 | 

Row | Sequence | PBM binding z-score [1] | PBM binding z-score [2] | PBM binding z-score [3] | PBM binding z-score [4] | PBM binding z-score [5] | PBM binding z-score [6] | PBM binding z-score [7] | PBM binding z-score [8] | PBM binding z-score [9]
17 | CCTAGCAGGCGAGGGTCACTCAAGCATTTCGCTT | 2.36 | 2.77 | 1.69 | 0.212 |  | -0.42 | 0.128 | 1.79 | 
18 | ATCGAATGGTCGTGAGGTGAGTATACAGAAAGGC | 0.456 | 0.502 | 0.684 | -0.556 |  | 1.09 | 0.0134 | 1.5 | -0.0757
19 | GATACACGGTCAAGGCCAGAGTACGCGTATTGAT | 1.73 | 1.54 | 2.53 | -0.0133 |  | -0.515 | 0.324 | 0.429 | 
20 | TAGCATAGGTCATGCGGGCCAGTATAGTGTCGGC | 3.46 | 4.99 | 4.91 | 0.439 |  | -0.558 | 0.259 | 2.55 | 
21 | TCATATAGGTCAAAGGTGAAAGTCGGTGTGGTAA | 4.1 | 7.06 | 5.46 | 2.48 |  | 0.997 | 1.49 | 3.74 | 
22 | ATATGTGGGTTATCGGGTCATTCAGTTTGCGCAT | 3.15 | 2.99 | 2.07 | 1.99 |  | 3.41 | 4.15 | 3.45 | 
23 | CAAACTAGGTCACAGAGGTCAAACTCCGTGCGTA | 5.75 | 7.7 | 7.96 | 3.78 |  | 3.37 | 7.66 | 4.66 | 8.03
24 | ACTCGGAGGACAAATGTCAGAGCTACGCCAGTGA | 0.623 | 1.08 | 1.68 | 0.614 |  | -0.331 | -0.508 | 0.512 | -0.292
25 | AGTCAAAGTTCATCTAGGTATCGTAAGATATGCT | 3.84 | 5.45 | 5.99 | 4.54 |  | -0.179 | 5.25 | 2.8 | 
26 | CCTAGTTGGTCAAGCTCACACACGCTATAGGTAC | 0.906 | 0.632 | 1.12 | 0.623 |  | 0.545 | 0.614 | 0.136 | 
27 | ATATGCAGGTTATCGGGTCATTCAGTTTGCGCAT | 2.95 | 3.29 | 2.2 | 1.56 |  | 2.55 | 4 | 3.49 | 5.27
28 | GCTCGGAGGACAAGGTCACAGCTTTGTCCGTAGA | 3.72 | 4.76 | 4.75 | 1.17 |  | 3.04 | 1.96 | 3.79 | 3.47
29 | TTACCAAGGTTAAAGGTCGTTGATGCACGCCTTG | 3.04 | 5.05 | 3.09 | 1.88 |  | 0.88 | 2.29 | 3.63 | 
30 | CATACAGGGACAGCTAGGCCAGAGTAGGGACGGC | 0.286 | 0.368 | 0.718 | -0.689 |  | 0.148 | -0.709 | 0.703 | -0.582
31 | ACTAGTTGGTCAGCTGAGGTCACACACAATTCGG | 4.52 | 4.26 | 4.51 | 1.35 |  | 4.99 | 3.54 | 5.14 | 
